IL-1B inflam inh – inflammasome signaling inhibition, IL-1 beta readout | THP-1 LPS/ATP IL-1B secretion, AlphaLISA, 16 h; hits give low values | activity change, % at 57.5 µM | 4.7% of 360,000 active; in the data active = activity change below about -50%; inconclusive = mostly about -30% to -49%
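THP-1 cells pretreated 1 hr with compounds (up to 57.5 uM final), then stimulated with LPS (250 ng/mL final) plus ATP (1.25 mM final); secreted IL-1B measured by AlphaLISA after 16 hr, decreased signal indicating inhibition.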
DT40 TDP1 CPT – growth inhibition of DT40 Tdp1-/-;hTDP1 cells with camptothecin (screen for TDP1 inhibitors) | chicken DT40 Tdp1-/-;hTDP1 cells + 20 nM CPT, ATP luminescence, 48 h | Potency, µM (titrated, usually from 46.2 µM), most hits filed as inhibitors | 12% of 420,000 active | AID 686979; note: nearly all actives have a fitted effect of over 55% in size
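Chicken DT40 Tdp1-/- cells stably complemented with human TDP1 were seeded at 400 cells/well in medium containing 20 nM camptothecin, exposed to pin-transferred compounds, and grown at 37 °C for at least 48 hr. Viability was read as ATP luminescence.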
ClpP mod – qHTS Assay for Activators of ClpP; ATP-dependent Clp protease proteolytic subunit (Bacillus subtilis (strain 168)), P80244; purified B. subtilis ClpP, FRET peptide cleavage, 20 min; Potency, µM (highest dose often 57.5 µM); 1.9% of 340,000 active; active = well fitted falling curve with a large enough effect; inconclusive = small, poorly fitted or top-dose-only effect; inactive = no such curve, though single readings can be large or run the other way; note: the source files actives as falling curves though it sought activators and does not explain the sign; nearly all actives have a fitted effect of over 65% in size
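Purified B. subtilis ClpP, 10 microg/mL final in Tris/HCl pH8 with KCl, BSA, glycerol and Tween-20, cleaved an Abz/nitrotyrosine-quenched decapeptide. Fluorescence (ex 320, em 430) was read at 0 and 20 min at room temperature. Delta was normalized to 5.8 microM ADEP and DMSO/no-enzyme controls.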
TDP1 cell noCPT – qHTS for Inhibitors of human tyrosyl-DNA phosphodiesterase 1 (TDP1): qHTS in cells in absence of CPT. AID 686978, 2013. Potency, µM (top dose mostly 46.2 µM), actives largely listed as inhibitors. DT40 Tdp1-/- hTDP1 cells, no CPT, ATP luminescence, 48 h. 15% of 420,000 active; note: nearly all actives have a fitted effect of over 55% in size
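Stably hTDP1-transfected Tdp1-null chicken DT40 cells were treated with library compounds minus camptothecin and grown for at least 48 hr at 37 °C, after which cellular ATP was quantified by luminescence.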
DRD3 agonist – agonists of human D3 dopamine receptor | P35462 | D3R DiscoveRx beta-arrestin cells, luminescence, 90 min | max activation, % | 0.58% of 410,000 active | AID 652048; in the data active = max activation above about 30%
Target sequence (P35462 whole entry, looked up): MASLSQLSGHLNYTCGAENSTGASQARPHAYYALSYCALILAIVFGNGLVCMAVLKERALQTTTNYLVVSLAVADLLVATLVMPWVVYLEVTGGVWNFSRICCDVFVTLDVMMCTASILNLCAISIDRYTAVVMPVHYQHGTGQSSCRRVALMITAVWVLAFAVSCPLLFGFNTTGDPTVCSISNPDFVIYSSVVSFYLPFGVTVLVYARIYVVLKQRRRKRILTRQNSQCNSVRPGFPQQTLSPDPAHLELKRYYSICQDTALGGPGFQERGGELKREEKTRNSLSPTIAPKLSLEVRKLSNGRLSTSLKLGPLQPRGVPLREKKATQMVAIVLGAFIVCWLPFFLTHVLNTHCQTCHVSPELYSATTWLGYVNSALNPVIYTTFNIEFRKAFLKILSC
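Agonist-mode cell screen: cells plated at 1500/well and incubated overnight at 37 °C, then exposed to library compounds for 90 min at 37 °C. Detection reagent was added for 30–60 min at room temperature, and luminescence was read.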
DRD3 antagonist – antagonists of human D3 dopamine receptor. P35462. AID 652054. 2.5% of 360,000 active. D3R cells, DiscoveRx beta-arrestin luminescence, antagonist mode; hits give low values. max response, negative = inhibition, %; in the data active = max response below about -50%; inconclusive = no clear call, values can overlap the other calls
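Cells plated overnight at 1500 cells/well, then exposed to library compounds with dopamine controls for 90 minutes at 37 degrees C. DiscoveRx reagent added for 30–60 minutes at room temperature; luminescence read, quantitative HTS format.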
Each line names hits and unclear results; the compound was inactive in the other large screens. An excerpt weighted towards active compounds, which were near 21% of everything screened. Unless noted, calls come from the whole dose curve; as a rule, active = well fitted inhibition curve with a large enough effect; inconclusive = small, poorly fitted or top-dose-only effect; inactive = flat fitted curve, though single readings scatter.

COc1ccc(NC(=O)C2CCCCN2S(=O)(=O)c2ccc(F)cc2)cc1 (stereo unspecified)	DT40 TDP1 CPT inconclusive
Cc1nn(-c2ccc(C(=O)NCC(c3ccco3)N3CCCC3)cc2)c(C)c1Cl (stereo unspecified)	IL-1B inflam inh inconclusive, DT40 TDP1 CPT inconclusive, DRD3 agonist 57
CCOC(=O)Cc1nc(-c2ccccc2)n[nH]1	none (no result: ClpP mod)
Cc1onc(-c2ccccc2)c1C(N)=O	none
Cc1ccc([N+](=O)[O-])cc1CN1CCN(c2ncc(Cc3ccccc3)cn2)CC1	DT40 TDP1 CPT inconclusive, TDP1 cell noCPT inconclusive
O=C(NCCCN1CCOCC1)c1cc(-c2ccc(F)cc2)nc2ccccc12	DT40 TDP1 CPT inconclusive
O=C(CC1Sc2ncnn2C1=O)Nc1ccc(Br)cc1 (stereo unspecified)	DT40 TDP1 CPT 2.1µM, TDP1 cell noCPT 4.6µM
CC(=O)c1ccc(S(=O)(=O)N2CCN(C(=O)CCC3CCCC3)CC2)cc1	DT40 TDP1 CPT inconclusive, TDP1 cell noCPT inconclusive
COC(=O)c1nnn(-c2cc(Cl)cc(Cl)c2)c1C(=O)OC	none
O=C(c1ccc(NS(=O)(=O)c2ccc(F)cc2)cc1)N1CCC1	none
CCOc1ccc(Cc2nccc3cc(OCC)c(OCC)cc23)cc1OCC	DT40 TDP1 CPT 5.8µM, TDP1 cell noCPT 5.8µM (no result: IL-1B inflam inh, ClpP mod, DRD3 antagonist)
CCC(=O)N1CCc2cc(S(=O)(=O)N(C)c3ccc(OC)cc3OC)ccc21	DT40 TDP1 CPT inconclusive, TDP1 cell noCPT inconclusive
Cc1ccc(Cl)cc1N1CCN(C(=O)CCSCc2ccccc2F)CC1	DT40 TDP1 CPT inconclusive, TDP1 cell noCPT 23µM (no result: IL-1B inflam inh, DRD3 antagonist)
Cc1ccc(CNCCCSc2ncccn2)cc1	none (no result: ClpP mod)
COc1ccc(C(=O)NC2CC3CCCC(C2)N3CC(C)C)cc1 (stereo unspecified)	none
COc1cc(-c2nc3ccc4ccccc4c3c3c2CCC3)ccc1O	DT40 TDP1 CPT inconclusive, TDP1 cell noCPT inconclusive
CCNc1ccc(/C=C/c2ccnc3ccccc23)cc1	TDP1 cell noCPT 4µM (no result: IL-1B inflam inh, DRD3 agonist, DRD3 antagonist)
Cc1c(C)n(Cc2ccccc2)c2ccc(C(=O)NCc3ccco3)cc12	DT40 TDP1 CPT inconclusive, TDP1 cell noCPT 16µM (no result: IL-1B inflam inh, DRD3 antagonist)
COc1ccc(CCNc2ncnc3sc(C)cc23)cc1OC	DT40 TDP1 CPT 0.58µM, TDP1 cell noCPT 0.26µM (no result: ClpP mod)
O=C(N/N=C/c1ccc(F)cc1)c1cccc(NC(=O)c2ccccc2Cl)c1	DT40 TDP1 CPT inconclusive, TDP1 cell noCPT inconclusive (no result: ClpP mod)
O=S(=O)(c1cccc(Cl)c1)N1CCC(c2nc3ccccc3[nH]2)CC1	DT40 TDP1 CPT 20.6µM, TDP1 cell noCPT 18.4µM (no result: ClpP mod)
CSc1ccc(/C=N/NC(=O)c2ccccc2Cl)cc1	DT40 TDP1 CPT 16µM, TDP1 cell noCPT 13µM, DRD3 antagonist inconclusive
Cc1onc(-c2c(F)cccc2Cl)c1C(=O)NC(C)c1ccccc1 (stereo unspecified)	TDP1 cell noCPT inconclusive (no result: ClpP mod)
Cc1c(N2C(=O)/C(=C/C3CC=CCC3)SC2=S)c(=O)n(-c2ccccc2)n1C (stereo unspecified)	IL-1B inflam inh -59, DT40 TDP1 CPT 18µM, TDP1 cell noCPT inconclusive, DRD3 antagonist inconclusive
CCC1NC(C(=O)O)Cc2c1[nH]c1ccccc21 (stereo unspecified)	DT40 TDP1 CPT 7.31µM, TDP1 cell noCPT 9.2µM
Cc1ccc(C(=O)C(NC(=O)c2ccco2)N2CCOCC2)cc1 (stereo unspecified)	none
COc1ccc(N(CC(=O)Nc2cc(Cl)ccc2C)S(=O)(=O)c2c(C)noc2C)cc1	DT40 TDP1 CPT 2.9µM, TDP1 cell noCPT 3.7µM
CC(C)c1ccc(C(=O)Nc2cccnc2)cc1	none (no result: ClpP mod)
Cc1ccc(NC(=O)Nc2cccnc2)cc1NC(=O)Nc1cccnc1	DT40 TDP1 CPT 13µM, TDP1 cell noCPT 9.2µM

Source: PubChem BioAssay (National Center for Advancing Translational Sciences (NCATS))
